The record followed here is PubChem BioAssay (NCI).

Structures are written as SMILES. The panel holds about 83,000 compounds, 20% with a hit somewhere; the sample as a whole holds those more often.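 Growth was measured after 48 h exposure to one concentration of compound in 96-well plates. Values under 10 count as active.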 Values without a mark were called inactive. Activity calls are given as the source filed them.

What all share (experiment): NCI-60 one-dose screen, 48 h (100 = growth as untreated, 0 = no growth, -100 = all killed)
Test [1] has as its system HCT-15 colon. The note with it: 10 µM unless noted.
In test [2] the test system is HT29 colon. The following applies: 10 µM unless noted.
Test [3] deals with SNB-75 CNS. The note with it: 10 µM unless noted.
Test [4] has as its system SNB-19 CNS. The following applies: 10 µM unless noted.
Test [5] deals with U251 CNS. The note with it: 10 µM unless noted.
In test [6] the test system is PC-3 prostate. The note with it: 10 µM unless noted.
Test [7] deals with UACC-62 melanoma. The following applies: 10 µM unless noted.
Test [8] deals with LOX IMVI melanoma. The note with it: 10 µM unless noted.
The test system of test [9] is SK-MEL-28 melanoma. The note with it: 10 µM unless noted.
The test system of test [10] is SK-MEL-2 melanoma. The note with it: 10 µM unless noted.
Test [11] deals with SN12C renal. The note with it: 10 µM unless noted.
The test system of test [12] is UO-31 renal. The following applies: 10 µM unless noted.
Test [13] relates to TK-10 renal. The note with it: 10 µM unless noted.
For test [14], the system named is ACHN renal. The following applies: 10 µM unless noted.
Test [15] concerns CAKI-1 renal. The note with it: 10 µM unless noted.
Test [16] deals with A498 renal. The following applies: 10 µM unless noted.
For test [17], the system named is MOLT-4 leukemia. The note with it: 10 µM unless noted.
Test [18] has as its system EKVX NSCLC. The note with it: 10 µM.
Test [19] deals with CCRF-CEM leukemia. The following applies: 10 µM.
Test [20] relates to SK-MEL-5 melanoma. The following applies: 10 µM unless noted.

As to `Cc1ccc(NC(=O)CCl)cc1Cl`, the growth in test [1] was 80.9%; in test [2], 107%; in test [3] it was 91%; in [4], 94.5%; in [5] it was 80.5%; in test [6], 86.8%. Further, the growth in test [7] is 80.5%; in [8], 6.84% (active); in test [9], 107%; in test [10], 85.1%; in test [11] it was 93.6%; in test [12], 98.5%. Further, the growth in test [13] is 103%; in test [14], 92.3%; in test [15], 90.8%; in test [16], 119%; in test [17] it was 81.8%.
Take `CCOc1nc(-c2ccccc2)cc2c(O)c(C(=O)N/N=C/c3ccccc3O)[nH]c(=O)c12`: the growth in test [1] was 94%; in test [2] it was 110%; in test [3] it was 86.3%; in test [4], 97.2%; in test [5], 101%; in test [6] it was 92.8%. The growth in [7] is 117%; in test [8], 101%; in [9], 67.4%; in [10], 61.3%; in test [18] it was 97.3%; in test [11], 115%. The growth is 73.5% in test [12]; 140% in test [13]; 107% in test [14]; 101% in test [15]; 102% in [16]; 69.4% in [19]. Also, the growth in test [17] was 17.1%.
As for `CC[C@@H](C)/C=C(C)/C=C/C(=O)c1c(O)c(-c2ccc(OC(=O)[C@@]34CC[C@@](C)(C(=O)O3)C4(C)C)cc2)cn(O)c1=O`, the growth in test [1] is 27%; in test [2] it was 59.7%; in test [3] it was 30.6%; in [4], 36.8%; in [5], 15.7%; in test [20], -4% (active). For the same compound, the growth in test [7] is 5.24% (active); in test [8] it was 0.589% (active); in [9], 26.8%; in [10], 17.8%; in [18], 22.3%; in test [11] it was 30.4%. The growth in [12] is -26.4% (active); in test [13], 44.9%; in test [14] it was 9.64% (active); in [15], -27% (active); in [16], 49.8%.
With `CCCC(C)c1cc(Cc2cc(Cl)cc(Cl)c2O)c(O)c(Cc2cc(Cl)cc(Cl)c2O)c1` (centres undefined), the growth was 6.15% (active) in [1]; 14.4% in test [2]; 12.2% in [3]; 24.2% in test [4]; 7.55% (active) in test [5]; 3.76% (active) in test [6]. For the same compound, the growth was -5.72% (active) in [7]; 5.31% (active) in [8]; 8.03% (active) in test [9]; 1.41% (active) in [10]; 6.21% (active) in test [18]; 5.5% (active) in [11]. Also, the growth in [13] was 17.4%; in test [14], 0.12% (active); in test [15], 15.6%; in test [16], -29.8% (active); in test [19] it was 6.76% (active); in test [17] it was -8.73% (active).
In the case of `COc1cc(OC)c2c(=O)cc(-c3ccccc3)oc2c1`, the growth in test [1] is 105%; in test [2], 97.1%; in [3] it was 91.8%; in [4], 94.3%; in test [5], 92.2%; in test [6] it was 81.1%. For the same compound, the growth was 77.7% in test [7]; 97.5% in test [8]; 106% in test [9]; 103% in [10]; 103% in test [18]; 93% in [11]. Moreover, the growth is 70.2% in test [12]; 85.9% in test [13]; 103% in [14]; 86.4% in test [15]; 77.1% in test [16]; 26.9% in test [19]. For the same compound, in test [17], the growth is 80.4%.
For `COc1ccc(C2=NN(C(=O)c3cc(-c4ccc(C)cc4)nc4ccccc34)C(c3cc(-c4ccccc4)nn3-c3ccccc3)C2)cc1` (centres undefined), the growth in test [1] is 82.6%; in [2] it was 105%; in test [3] it was 88.3%; in test [4], 83%; in test [5] it was 85.3%; in test [6], 74.7%. Also, the growth is 83.5% in test [7]; 80.6% in test [8]; 93.8% in test [9]; 94.9% in test [10]; 99.6% in test [18]; 97.7% in test [11]. Further, the growth in test [12] is 79.8%; in test [13] it was 113%; in test [14], 98.6%; in [16] it was 91%; in test [19] it was 81.5%; in test [17], 84.7%.
On to `O=C1c2ccccc2CCc2ccccc21`, for which the growth in test [1] was 105%; in [2], 103%; in test [3], 91.8%; in test [4], 100%; in test [5], 93.1%; in test [20] it was 98.6%. Also, the growth was 95.6% in test [7]; 93.6% in [8]; 106% in [9]; 102% in test [10]; 89.4% in test [18]; 96.7% in test [11]. Also, the growth is 84% in [12]; 99.3% in test [13]; 102% in test [14]; 90.5% in test [15]; 91.8% in test [19]; 111% in test [17].
With `CCC(C)C1NC(=O)C(CCCCN)NC(=O)C(CCCCN)NC(=O)C(CC(C)C)NC(=O)C(CCCCN)NC(=O)C(C(C)CC)NC(=O)C(C(C)C)NC(=O)C(C(C)CC)NC(=O)C(CCCCN)NC(=O)C(CCCCN)NC(=O)C(C)NC(=O)C(CCCCN)NC(=O)C(CC(C)C)NC1=O` (centres undefined), the growth is 35.4% in test [1]; 5.52% (active) in [2]; 36.9% in test [3]; 20.9% in test [4]; 6.7% (active) in test [5]; 6.52% (active) in [6]. Besides, the growth in test [7] was 22.1%; in test [8] it was 50.5%; in test [9] it was 48.2%; in test [10], 28.6%; in test [18] it was 13.5%; in test [11], 12.3%. The growth is 14.6% in test [12]; 19.5% in [13]; 3.79% (active) in test [14]; 6.74% (active) in test [15]; 21.8% in test [16]; 22.2% in [17].
